Reference: PubChem BioAssay (NCATS)
Values without a mark were called inactive. Results filed as inconclusive are left out. Calls of active or inactive are those of the source. Calls follow the shape of the dose curve; as a rule, active = well fitted curve in the direction sought with a large enough effect; inconclusive = small, poorly fitted or top-dose-only effect, or another doubt; inactive = no such curve, though single readings can be large; an effect the other way counts as inactive or inconclusive.

Assay: MultiTox-Fluor Cytotoxicity Assay - LYMP1-002 - Dead Cells (AID 960); also: nearly all actives have a fitted effect of over 60% in size; also: potency is read from the fitted curve at half-maximal effect;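 as to cytotoxicity (dead cells): 0% = DMSO and 100% = tetraoctylammonium bromide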
Settings: LYMP1-002 lymphoblastoid cells, dead-cell protease fluorescence; series mostly up to 46.1 µM; cytotoxicity (dead cells): at the top concentration
In short: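 Human lymphoblastoid cells (LYMP1-002), 2500/well in complete medium, were exposed to compounds for 16 hr at 37 C. Dead-cell protease activity was read as bis-AAF-R110 fluorescence (Ex/Em 485/520), normalized to DMSO and 15 uM tetraoctylammonium bromide; AC50 from Hill fits.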

| Structure (SMILES) | cytotoxicity (dead cells) | Potency |
| --- | --- | --- |
| O=C(O)C(Br)Br | 7.09% |  |
| Cc1ccc(OP(=O)(Oc2ccc(C)cc2)Oc2ccc(C)cc2)cc1 |  | 25.1 µM (active) |
| Brc1ccc(Oc2ccc(Br)cc2Br)c(Br)c1 | -25.6% |  |
| CN1CSC(=S)N(C)C1 | 27.7% |  |
| O=[N+]([O-])c1ccc(O)c([N+](=O)[O-])c1 | 22.6% |  |
| CC(C)[N+](=O)[O-] | -6.78% |  |
| CCCC[N+](=O)[O-] | -19.9% |  |
| Nc1cc(Cl)ccc1O | -4.35% |  |
| CCN(N=O)C(N)=O | -9.33% |  |
| CCCCC(CC)COC(=O)c1ccc(C(=O)OCC(CC)CCCC)c(C(=O)OCC(CC)CCCC)c1 (stereo unspecified) | 11.6% |  |
| O=C(O)C(Br)CBr (stereo unspecified) | -13.9% |  |
| O=[N+]([O-])c1ccccc1CCl | 7.67% |  |
| Cc1cc(C)cc(OP(=O)(Oc2cc(C)cc(C)c2)Oc2cc(C)cc(C)c2)c1 |  | 31.6 µM (active) |
| N#CC(Br)Br | -5.53% |  |
| O=C(O)C(Cl)Br (stereo unspecified) | 7.38% |  |
| COP(=S)(OC)SCn1nnc2ccccc2c1=O | 13.8% |  |
| Nc1ccc([N+](=O)[O-])cc1N | 11.4% |  |
| O=C(O)c1cccc(Cl)c1 | 6.59% |  |
| CC(C)(COCC1CO1)COCC1CO1 (stereo unspecified) | 16.1% |  |
| COc1ccccc1N | -6.67% |  |
| CC(C)(C)OOC(=O)c1ccccc1 | 9.74% |  |
| c1ccc(N=NNc2ccccc2)cc1 | 9.42% |  |
| COC(C)(C)C | 2.44% |  |
| CN(C)c1ccc(N)cc1 | 13.8% |  |
| O=[N+]([O-])/C=C/c1ccccc1 | 44.3% |  |

Assay: MultiTox-Fluor Cytotoxicity Assay - LYMP1-003 - Dead Cells (AID 961); also: nearly all actives have a fitted effect of over 70% in size; also: potency is read from the fitted curve at half-maximal effect;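 as to cytotoxicity (dead cells): 0% = DMSO and 100% = tetraoctylammonium bromide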
Settings: LYMP1-003 lymphoblastoid cells, dead-cell protease fluorescence; series mostly up to 92.2 µM; cytotoxicity (dead cells): at the top concentration
In short: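 Human lymphoblastoid LYMP1-003 cells (2500/well) were treated with compounds for 16 hr at 37 C in complete medium. Dead-cell protease release was read by bis-AAF-R110 fluorescence (Ex/Em 485/520). AC50 came from Hill fits, normalized to DMSO and 15 uM tetraoctylammonium bromide.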

| Structure (SMILES) | cytotoxicity (dead cells) | Potency |
| --- | --- | --- |
| O=C(O)C(Br)Br | -12.9% |  |
| Cc1ccc(OP(=O)(Oc2ccc(C)cc2)Oc2ccc(C)cc2)cc1 | 21.3% |  |
| Oc1c(Cl)c(Cl)cc(Cl)c1Cl | -10.3% |  |
| Nc1ccc(Cc2ccc(N)c(Cl)c2)cc1Cl | -8.37% |  |
| CN(C)c1ccc(N(C)C)cc1 | -15.9% |  |
| Brc1ccc(Oc2ccc(Br)cc2Br)c(Br)c1 | -2.22% |  |
| O=[N+]([O-])c1c(Cl)c(Cl)c(Cl)c(Cl)c1Cl | 0.44% |  |
| CN1CSC(=S)N(C)C1 | 25.9% |  |
| ClCC(Cl)Cl | -20.7% |  |
| C=CC(=O)OCCO | -7.06% |  |
| CC(C)Br | -7.83% |  |
| O=[N+]([O-])c1ccc(O)c([N+](=O)[O-])c1 | 9.03% |  |
| CC(C)[N+](=O)[O-] | -1.39% |  |
| CCCC[N+](=O)[O-] | 6.79% |  |
| Cc1cc(-c2cc(C)c(N)c(C)c2)cc(C)c1N | 7.07% |  |
| CCN(N=O)C(N)=O | 4.23% |  |
| N#CC(Cl)(Cl)Cl | -8.02% |  |
| CCCCC(CC)COC(=O)c1ccc(C(=O)OCC(CC)CCCC)c(C(=O)OCC(CC)CCCC)c1 (stereo unspecified) | -8.93% |  |

| Structure (SMILES) | cytotoxicity (dead cells) | Potency |
| --- | --- | --- |
| O=C(O)C(Br)CBr (stereo unspecified) | -7.08% |  |
| Nc1c(Br)cc([N+](=O)[O-])cc1[N+](=O)[O-] | 0.326% |  |
| O=[N+]([O-])c1ccccc1CCl | 10.2% |  |
| N#CC(Br)Br | -13.6% |  |
| O=C(O)C(Cl)Br (stereo unspecified) | -13.3% |  |
| Nc1ccc([N+](=O)[O-])cc1N | 9.88% |  |
| O=C(O)c1cccc(Cl)c1 | -1.49% |  |
| Cc1cc(N=Nc2ccccc2C)ccc1N | 2.2% |  |
| OCCCCO | -12.1% |  |
| O=[N+]([O-])c1cc(Cl)c(Cl)c(Cl)c1 | -3.35% |  |
| CC(C)(COCC1CO1)COCC1CO1 (stereo unspecified) | -5.48% |  |
| Cc1ccc2c(c1N)C(=O)c1ccccc1C2=O | -7.52% |  |
| COc1ccccc1N | -5.18% |  |
| CC(C)(C)OOC(=O)c1ccccc1 | -10.1% |  |
| c1ccc(N=NNc2ccccc2)cc1 | 1% |  |
| COC(C)(C)C | -5.66% |  |
| C(CCOCC1CO1)COCC1CO1 (stereo unspecified) | 9.36% |  |
| O=[N+]([O-])/C=C/c1ccccc1 |  | 50.1 µM (active) |

Assay: MultiTox-Fluor Cytotoxicity Assay - LYMP1-003 - Live Cells (AID 962);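 also: 0% = DMSO only and full loss = 92 µM tetraoctylammonium bromide; cytotoxic hits lower the live-cell protease signal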
Settings: LYMP1-003 lymphoblastoid cells, MultiTox-Fluor live-cell protease fluorescence; series mostly up to 92.2 µM; activity change, negative = fewer live cells: at the top concentration
In short: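 LYMP1-003 human lymphoblastoid cells (2500/well) in complete medium were preincubated 5 hr at 37 C, then exposed to compounds for 16 hr at 37 C. Live-cell protease cleavage of GF-AFC read by fluorescence (Ex/Em 405/510); AC50 from Hill fits.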

| Structure (SMILES) | activity change, negative = fewer live cells |
| --- | --- |
| O=C(O)C(Br)Br | -12.6% |
| Cc1ccc(OP(=O)(Oc2ccc(C)cc2)Oc2ccc(C)cc2)cc1 | 0.52% |
| Oc1c(Cl)c(Cl)cc(Cl)c1Cl | -3.9% |
| Nc1ccc(Cc2ccc(N)c(Cl)c2)cc1Cl | -5.33% |
| CN(C)c1ccc(N(C)C)cc1 | -6.39% |
| Brc1ccc(Oc2ccc(Br)cc2Br)c(Br)c1 | 3.17% |
| O=[N+]([O-])c1c(Cl)c(Cl)c(Cl)c(Cl)c1Cl | -3.86% |
| ClCC(Cl)Cl | -9.84% |
| C=CC(=O)OCCO | -7.86% |
| CC(C)Br | -9.08% |
| O=[N+]([O-])c1ccc(O)c([N+](=O)[O-])c1 | -14.1% |
| CCCC[N+](=O)[O-] | -4.66% |
| Cc1cc(-c2cc(C)c(N)c(C)c2)cc(C)c1N | -2.56% |
| Nc1cc(Cl)ccc1O | -29.6% |
| CCN(N=O)C(N)=O | 1.09% |
| N#CC(Cl)(Cl)Cl | -2.58% |
| CCCCC(CC)COC(=O)c1ccc(C(=O)OCC(CC)CCCC)c(C(=O)OCC(CC)CCCC)c1 (stereo unspecified) | -7.3% |
| O=C(O)C(Br)CBr (stereo unspecified) | -5.31% |

| Structure (SMILES) | activity change, negative = fewer live cells |
| --- | --- |
| Nc1c(Br)cc([N+](=O)[O-])cc1[N+](=O)[O-] | -11.6% |
| O=[N+]([O-])c1ccccc1CCl | -5.77% |
| N#CC(Br)Br | -2.42% |
| O=C(O)C(Cl)Br (stereo unspecified) | -10.7% |
| COP(=S)(OC)SCn1nnc2ccccc2c1=O | -52.3% |
| Nc1ccc([N+](=O)[O-])cc1N | -20.9% |
| O=C(O)c1cccc(Cl)c1 | -1.98% |
| Cc1cc(N=Nc2ccccc2C)ccc1N | -19.3% |
| OCCCCO | -7.85% |
| CC(C)(COCC1CO1)COCC1CO1 (stereo unspecified) | -2.67% |
| Cc1ccc2c(c1N)C(=O)c1ccccc1C2=O | -19.6% |
| COc1ccccc1N | -6.37% |
| CC(C)(C)OOC(=O)c1ccccc1 | -8.12% |
| c1ccc(N=NNc2ccccc2)cc1 | -4.43% |
| COC(C)(C)C | 0.639% |
| C(CCOCC1CO1)COCC1CO1 (stereo unspecified) | -2.56% |
| O=[N+]([O-])/C=C/c1ccccc1 | -8.49% |
